# In PubChem BioAssay AID1508601 (ICCB-Longwood Screening Facility, Harvard Medical School, 2020):
# Out of some 5,700 compounds screened, about 85 (1%) were called active. No stated cut-off is given here; in the data, active means p53-positive nuclei above about 36% (passing the limit was not always enough); inactive means the rest. Many of the other results were omitted from the sample, so actives are more common in it than they were.
# Legend:
# [1] = p53 stabilisation in HPV-positive human cells, imaging, p53-positive nuclei imaging, 24 h, 48 h (AID 1508601); details: 24/48 h
# [2] = molecular target: Cellular tumor antigen p53 (Homo sapiens) (UniProt P04637); assay: as above; details: 24/48 h, stronger effect = higher value
# [3] = measured here: cell number at 24 h, Library stock concentration: 80 uM
# [4] = measured here: cell number at 24 h, Library stock concentration: 400 uM
# [5] = measured here: cell number at 24 h, Library stock concentration: 2 mM
# [6] = measured here: cell number at 24 h, Library stock concentration: 10 mM
# [7] = measured here: cell number at 48 h, Library stock concentration: 80 uM
# [8] = measured here: cell number at 48 h, Library stock concentration: 400 uM
# [9] = measured here: cell number at 48 h, Library stock concentration: 2 mM
# [10] = measured here: cell number at 48 h, Library stock concentration: 10 mM
# [11] = Library stock concentration: 80 uM
# [12] = Library stock concentration: 400 uM
# [13] = Library stock concentration: 2 mM
# [14] = Library stock concentration: 10 mM
# [15] = measured here: p53 positive nuclei at 24 h, Library stock concentration: 80 uM
# [16] = measured here: p53 positive nuclei at 24 h, Library stock concentration: 400 uM
# [17] = measured here: p53 positive nuclei at 24 h, Library stock concentration: 2 mM
# [18] = measured here: p53 positive nuclei at 24 h, Library stock concentration: 10 mM
# [19] = measured here: cell number at 24 h, concentration not given here
# [20] = measured here: cell number at 48 h, concentration not given here
# [21] = measured here: p53 positive nuclei at 24 h, concentration not given here
# Cellular tumor antigen p53 (Homo sapiens), sequence (P04637 whole entry, looked up): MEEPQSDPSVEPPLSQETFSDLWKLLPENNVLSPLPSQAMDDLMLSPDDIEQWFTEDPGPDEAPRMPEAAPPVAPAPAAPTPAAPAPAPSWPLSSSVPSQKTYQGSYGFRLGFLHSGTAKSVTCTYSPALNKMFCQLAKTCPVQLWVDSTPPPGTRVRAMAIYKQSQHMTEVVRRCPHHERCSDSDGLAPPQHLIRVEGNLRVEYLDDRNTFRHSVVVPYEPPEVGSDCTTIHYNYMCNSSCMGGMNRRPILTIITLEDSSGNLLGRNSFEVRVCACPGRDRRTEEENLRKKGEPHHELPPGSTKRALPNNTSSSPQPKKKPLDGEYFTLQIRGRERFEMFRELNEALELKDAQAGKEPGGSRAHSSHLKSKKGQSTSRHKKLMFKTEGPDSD
structure (smiles),measurement,setting,value
CCN1CCN(Cc2ccc(Nc3ncc4c(n3)N(C)c3ccccc3C(=O)N4C)cc2C(F)(F)F)CC1,"nuclei count, normalised",[1]; [3],77.9%
same,"nuclei count, normalised",[1]; [4],81%
same,"nuclei count, normalised",[1]; [5],52.5%
same,"nuclei count, normalised",[1]; [6],35.9%
same,"nuclei count, normalised",[1]; [7],81.7%
same,"nuclei count, normalised",[1]; [8],83.6%
same,"nuclei count, normalised",[1]; [9],35.4%
same,"nuclei count, normalised",[1]; [10],19.9%
same,"p53-positive nuclei, normalised",[2]; [11],-0.0235% (inactive)
same,"p53-positive nuclei, normalised",[2]; [12],-0.051% (inactive)
same,"p53-positive nuclei, normalised",[2]; [13],1.78% (inactive)
same,"p53-positive nuclei, normalised",[2]; [14],22.4% (inactive)
same,"p53-positive nuclei, normalised",[2]; [15],-0.148%
same,"p53-positive nuclei, normalised",[2]; [16],-0.0416%
same,"p53-positive nuclei, normalised",[2]; [17],-0.148%
same,"p53-positive nuclei, normalised",[2]; [18],33.5%
CC1CCO[C@H]2Cn3cc(C(=O)NCc4ccc(F)cc4F)c(=O)c(O)c3C(=O)N12 (some centres undefined),"nuclei count, normalised","[1]; measured here: cell number at 24 h, Library stock concentration: 3.33 mM",106%
same,"nuclei count, normalised","[1]; measured here: cell number at 48 h, Library stock concentration: 3.33 mM",103%
same,"p53-positive nuclei, normalised",[2]; Library stock concentration: 3.33 mM,-0.143% (inactive)
same,"p53-positive nuclei, normalised","[2]; measured here: p53 positive nuclei at 24 h, Library stock concentration: 3.33 mM",-0.188%
CCCCC[C@H](O)/C=C/[C@H]1C2CC(CO2)[C@@H]1C/C=C\CCCC(=O)O (some centres undefined),"nuclei count, normalised",[1]; [19],83.4%
same,"nuclei count, normalised",[1]; [20],84.7%
same,"p53-positive nuclei, normalised",[2]; concentration not given here,0.109% (inactive)
same,"p53-positive nuclei, normalised",[2]; [21],0.00988%
CN1CCN(C(=S)SSC(=S)N2CCN(C)CC2)CC1,"nuclei count, normalised",[1]; [3],108%
same,"nuclei count, normalised",[1]; [4],109%
same,"nuclei count, normalised",[1]; [5],60.3%
same,"nuclei count, normalised",[1]; [6],52.3%
same,"nuclei count, normalised",[1]; [7],109%
same,"nuclei count, normalised",[1]; [8],109%
same,"nuclei count, normalised",[1]; [9],53.9%
same,"nuclei count, normalised",[1]; [10],37.3%
same,"p53-positive nuclei, normalised",[2]; [11],-0.131% (inactive)
same,"p53-positive nuclei, normalised",[2]; [12],-0.138% (inactive)
same,"p53-positive nuclei, normalised",[2]; [13],39.2% (active)
same,"p53-positive nuclei, normalised",[2]; [14],89.9% (active)
same,"p53-positive nuclei, normalised",[2]; [15],-0.116%
same,"p53-positive nuclei, normalised",[2]; [16],-0.0641%
same,"p53-positive nuclei, normalised",[2]; [17],99.7%
same,"p53-positive nuclei, normalised",[2]; [18],111%
CCN(CC)C(=O)N1CCN(C)CC1,"nuclei count, normalised",[1]; [19],108%
same,"nuclei count, normalised",[1]; [20],102%
same,"p53-positive nuclei, normalised",[2]; concentration not given here,0.000717% (inactive)
same,"p53-positive nuclei, normalised",[2]; [21],-0.0826%
